Test results published in the supplement of paper PMC6555819.

Columns and labels:
Assay in all cases: PBM binding z-score (relative to random genomic background probes); higher = stronger binding; sequences stand for … in GC…GCGATTGACAGCGTAGAATGAAGG
[1] = tested on: FXR:RXRa (NR concentration 270 nM, RXRa partner concentration 90 nM)
Outline: (§1)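 Binding buffer was PBS pH 7.4 with 2% milk, 0.02% Triton X-100, 1 mM DTT, 0.2 mg/mL BSA and 0.4 mg/ml salmon testes DNA. In it, ligand-free nuclear receptor dimers were incubated 1 h on custom Agilent 4×180K protein-binding microarrays carrying double-stranded probes. Antibodies against each partner (one per run) detected binding, and z-scores were calculated against random background probes after regression normalization of scanned fluorescence.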

[2] = tested on: LXRa:RXRa (NR concentration 270 nM, RXRa partner concentration 90 nM)
Outline: as §1

[3] = tested on: LXRa homodimer (NR concentration 270 nM)
Outline: as §1

[4] = tested on: LXRb:RXRa (NR concentration 270 nM, RXRa partner concentration 90 nM)
Outline: as §1

[5] = tested on: LXRb homodimer (NR concentration 270 nM)
Outline: as §1

[6] = tested on: PPARa:RXRa (NR concentration 270 nM, RXRa partner concentration 90 nM)
Outline: as §1

[7] = tested on: PPARg:RXRa (NR concentration 180 nM, RXRa partner concentration 90 nM)
Outline: as §1

[8] = tested on: PPARg:RXRa 270nM:90nM, anti-RXR (NR concentration 270 nM, RXRa partner concentration 90 nM)
Outline: as §1

[9] = tested on: PPARg:RXRa 30nM:10nM, anti-RXR (NR concentration 30 nM, RXRa partner concentration 10 nM)
Outline: as §1

[10] = tested on: PPARg:RXRa 90nM:30nM, anti-RXR (NR concentration 90 nM, RXRa partner concentration 30 nM)
Outline: as §1

[11] = tested on: PPARg:RXRa DBDmut IVT, anti-RXR (DBD mutation: RXRa K156A/R161A, NR concentration 270 nM, RXRa partner concentration 90 nM)
Outline: as §1

[12] = tested on: PPARg:RXRa IVT, anti-PPARg (NR concentration 270 nM, RXRa partner concentration 90 nM)
Outline: as §1

[13] = tested on: PPARg DBDmut:RXRa IVT, anti-PPARg (DBD mutation: PPARg1 K132A/R137A, NR concentration 270 nM, RXRa partner concentration 90 nM)
Outline: as §1

[14] = tested on: PPARg DBDmut IVT, anti-PPARg (DBD mutation: PPARg1 K132A/R137A, NR concentration 270 nM)
Outline: as §1

[15] = tested on: PPARg homodimer (NR concentration 180 nM)
Outline: as §1

[16] = tested on: PXR:RXRa (NR concentration 270 nM, RXRa partner concentration 90 nM)
Outline: as §1

[17] = tested on: PXR homodimer (NR concentration 270 nM)
Outline: as §1

[18] = tested on: RARa:RXR (NR concentration 270 nM, RXRa partner concentration 90 nM)
Outline: as §1

[19] = tested on: RARa homodimer (NR concentration 270 nM)
Outline: as §1

[20] = tested on: RARb:RXRa (NR concentration 270 nM, RXRa partner concentration 90 nM)
Outline: as §1

Sequence | PBM binding z-score [1] | PBM binding z-score [2] | PBM binding z-score [3] | PBM binding z-score [4] | PBM binding z-score [5] | PBM binding z-score [6] | PBM binding z-score [7] | PBM binding z-score [8] | PBM binding z-score [9] | PBM binding z-score [10] | PBM binding z-score [11] | PBM binding z-score [12] | PBM binding z-score [13] | PBM binding z-score [14] | PBM binding z-score [15] | PBM binding z-score [16] | PBM binding z-score [17] | PBM binding z-score [18] | PBM binding z-score [19] | PBM binding z-score [20]
CCGACTGGGGCCGAAAGGTTACCATACCATCCGG | 0.707 | 0.858 | -0.0944 | 1.08 | -1.22 | 2.02 | 1.09 | 1.84 | 0.177 | 1.26 | -0.423 | 0.138 | -1.16 | -1.62 | 0.848 | 1.29 | -0.286 | 1.78 | -0.324 | 2.01
ACACGGAGGACAAAGGTCAGAGCTACGCCAGTGA | 4.18 | 4.33 | 1.74 | 3.36 | 0.366 | 5.18 | 7.55 | 7.26 | 5.39 | 7.07 | 0.363 | 3.8 | 0.472 | -0.253 | 3.82 | 3.92 | 0.625 | 4.81 | 1.1 | 4.58
CCTGCTAGGTCATGATCAGCTAATCTACAGTATG | 3.25 | 2.63 | 0.02 | 1.94 | -0.0541 | 3.31 | 2.28 | 2.56 | 0.674 | 1.56 | 4.52 | 3.32 | 0.5 | 0.49 | 0.98 | 1.19 | -0.328 | 2.08 | 0.216 | 3.7
TCGAGTCGGTTAGTCGGGGCATTCAGCCAACATA | -0.133 | -0.389 | -0.468 | 0.0657 | -0.884 | 0.295 | -0.72 | 0.168 | 0.645 | 0.378 | 0.436 | -0.0905 | -0.814 | -1.24 | -0.388 | -0.0849 | -0.566 | -0.027 | -1.36 | -0.00486
CTACCCAGGTGAACAAGGTCGTTGATTACTATTC | 0.858 | 0.806 | 0.13 | 1.4 | -0.485 | 1.99 | 0.957 | 0.672 | 0.076 | 0.194 | 1.84 | 2.27 | 0.299 | -0.0404 | 0.541 | 2.03 | 0.96 | 1.61 | 0.91 | 1.29
CAGACTGGGGCATAAGGTTACCATAAGCCAGCCC | 0.722 | 2.35 | -0.275 | 1.27 | -0.727 | 2.55 | 3.37 | 3.96 | 2.09 | 3.72 | 4 | 4.18 | -0.272 | -0.433 | 0.704 | 0.652 | -0.537 | 1.59 | -0.341 | 1.66
ACTAGTAGTTGACTTAGGGCAACCGATACGACGC | -0.211 | -0.0231 | -0.428 | -0.351 | -0.259 | -0.00302 | 0.852 | -0.176 | -0.0859 | -0.0744 | -0.00679 | 0.335 | 0.301 | 0.391 | -0.372 | -0.0724 | -0.195 | 0.555 | 0.281 | 0.593
CCGACTGGGGCATAAGGTTAGCATAAGCCAGCCC | -0.404 | -0.371 | -0.738 | -0.254 | -1.19 | 1.04 | 1.7 | 2.32 | 0.353 | 1.83 | 3.03 | 2.86 | -1.39 | -1.75 | -0.109 | -0.447 | -0.542 | 0.115 | -0.345 | 1.12
ATCTCTAGGTAAAGTTCAGTGACAGATCGATAGA | 1.17 | 2.06 | 1.97 | 1.27 | 1.26 | 2.36 | 3.41 | 4.29 | 2.51 | 4.24 | 2.61 | 2.57 | 1.53 | 2.1 | 2.05 | 2.12 | 2.52 | 1.43 | 2.08 | 2.75
TCATATAGGTAAACAGGTGAAAGGCCGTAAGTTA | 1.02 | 0.944 | 0.383 | 0.971 | 0.244 | 3.2 | 5.16 | 4.67 | 4.73 | 5.29 | 4.71 | 4.59 | 1.06 | 1.36 | 1.42 | 0.956 | 0.656 | 1.37 | 1.25 | 0.989
ATAGGTAGGTTATCGGGTCATTCAGTTTGCGCAT | 3.2 | 3.22 | 1.93 | 3.17 | 1.52 | 3.82 | 4.18 | 4.48 | 1.91 | 3.81 | 4.9 | 5.09 | 1.49 | 1.46 | 2.74 | 3.9 | 7.44 | 3.76 | 2.57 | 2.62
ATCTCTAGGTAAAAGTACAGTGAATCCCGAGGAT | 0.212 | 0.0141 | 0.0637 | -0.267 | 0.728 | 0.877 | 1.98 | 3.02 | 1.49 | 3.07 | 1.64 | 1.67 | 1.14 | 1.43 | 0.118 | -0.149 | 0.313 | -0.057 | 1.08 | 0.298
TCTATTAGTTGATCAGGGCAACCGAAACAGCGGA | 0.646 | 0.456 | 0.302 | 0.505 | 0.641 | 0.282 | 0.218 | 2.02 | 3.78 | 2.67 | 2.16 | 0.972 | 0.672 | 0.797 | 0.546 | 0.5 | 0.292 | 0.362 | 0.492 | 0.954
CCGCGGAGGACAGAAGGTCAGAGCTGTCCGCTTT | 1.22 | 1.49 | -0.1 | 0.955 | -1.05 | 1.77 | -0.261 | 0.596 | -0.857 | 0.289 | -0.00504 | 0.1 | -1.81 | -2.04 | 0.973 | 1.42 | -0.53 | 2.3 | -0.744 | 3.25
